Assay results: PubChem BioAssay (NCI)
Compounds without any hit were thinned out: in the full panel of roughly 83,000, 20% have a hit.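 Each cell line was grown in a 96-well plate and treated with one concentration of compound for 48 hours. Values below 10 were considered active.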 Activity calls are given as the source filed them.

Columns and labels:
Assay in all cases: NCI-60 one-dose screen, 48 h (100 = growth as untreated, 0 = no growth, -100 = all killed)
Conditions in all cases: 10 µM
SK-MEL-2 melanoma = test system: SK-MEL-2 melanoma
EKVX NSCLC = test system: EKVX NSCLC
SN12C renal = test system: SN12C renal
UO-31 renal = test system: UO-31 renal
TK-10 renal = test system: TK-10 renal
ACHN renal = test system: ACHN renal
CAKI-1 renal = test system: CAKI-1 renal
A498 renal = test system: A498 renal
CCRF-CEM leukemia = test system: CCRF-CEM leukemia
MOLT-4 leukemia = test system: MOLT-4 leukemia

Measured: growth

CN(C)CCNC(=O)OCCCCOc1cc(O)c2c(=O)cc(-c3ccccc3)oc2c1
inactive: EKVX NSCLC 11.7%
active: SK-MEL-2 melanoma -59.7% | SN12C renal -9.43% | UO-31 renal -91.2% | TK-10 renal 0.634% | ACHN renal -97.5% | CAKI-1 renal -39.1% | A498 renal -76.4% | CCRF-CEM leukemia -5.67% | MOLT-4 leukemia -42.1%

Cc1ccc(-c2nc3ccc(C(=O)N=Nc4c(O)[nH]c5ccc(Cl)cc45)cc3[nH]2)cc1
active: CCRF-CEM leukemia -31.7%
inactive: SK-MEL-2 melanoma 57.3% | EKVX NSCLC 37.9% | SN12C renal 23% | UO-31 renal 72.4% | TK-10 renal 65.6% | ACHN renal 55.1% | CAKI-1 renal 58% | A498 renal 119%

CN1CCN(c2ccc(C(=O)/C=C/c3ccc(OC(F)F)cc3)cc2)CC1
inactive: SK-MEL-2 melanoma 111% | EKVX NSCLC 80.1% | SN12C renal 26.4% | UO-31 renal 31.4% | TK-10 renal 63.8% | ACHN renal 65.5% | CAKI-1 renal 65.8% | A498 renal 51.6% | CCRF-CEM leukemia 21.9%
active: MOLT-4 leukemia 0.533%

CN1CCN(c2ccc(Nc3nc(N4CCN(S(=O)(=O)c5ccc(Cl)cc5)CC4)c4sccc4n3)cc2)CC1
active: ACHN renal -64.4% | CAKI-1 renal 7.7% | CCRF-CEM leukemia 1.87%
inactive: SK-MEL-2 melanoma 79.4% | EKVX NSCLC 62.1% | SN12C renal 91.9% | UO-31 renal 64.2% | TK-10 renal 85.9% | A498 renal 125%

COc1ccc(-c2nc(S(=O)(=O)c3ccccc3)c(S(C)(=O)=O)o2)cc1
active: SN12C renal -63.7% | UO-31 renal -100% | TK-10 renal -99.3% | ACHN renal -100% | CAKI-1 renal -94.2% | CCRF-CEM leukemia -46.7%
inactive: SK-MEL-2 melanoma 69.7% | EKVX NSCLC 94.1% | A498 renal 113%

Cc1noc2c(Cc3ccccc3)nn(CC(=O)N/N=C/c3ccc(F)cc3)c(=O)c12
active: UO-31 renal 5.87% | ACHN renal 9.34% | A498 renal -20%
inactive: SK-MEL-2 melanoma 73.7% | EKVX NSCLC 70.8% | SN12C renal 25.6% | TK-10 renal 59.2% | CAKI-1 renal 33.2% | CCRF-CEM leukemia 100% | MOLT-4 leukemia 106%

O=C(Nc1ccccc1)Nc1nc2ccccc2s1
inactive: SK-MEL-2 melanoma 92.9% | EKVX NSCLC 64.1% | SN12C renal 88.9% | UO-31 renal 57.5% | TK-10 renal 95.4% | ACHN renal 82.2% | CAKI-1 renal 76.7% | A498 renal 129% | CCRF-CEM leukemia 67.5%

Cc1cc(C)nc(SCC(=O)Nc2ccc(S(N)(=O)=O)cc2)n1
inactive: SK-MEL-2 melanoma 103% | EKVX NSCLC 99.8% | SN12C renal 105% | UO-31 renal 87.1% | TK-10 renal 102% | ACHN renal 101% | CAKI-1 renal 96.5% | A498 renal 123% | CCRF-CEM leukemia 97.1%

CC(C)NC(=O)c1cc(-c2ccc(NC(=O)Nc3ccc(N4CCN(C)CC4)c(C(F)(F)F)c3)cc2)nc2cccnc12
active: SK-MEL-2 melanoma -81.9% | EKVX NSCLC -92.4% | SN12C renal -92.9% | UO-31 renal -97.4% | TK-10 renal -93.6% | ACHN renal -100% | CAKI-1 renal -93.6% | A498 renal -97.7% | CCRF-CEM leukemia -43.6%

C=C(C)[C@@H]1CC[C@]2(C(=O)OC)CC[C@]3(C)[C@H](CC[C@@H]4[C@@]5(C)CC[C@H](N)C(C)(C)[C@@H]5CC[C@]43C)[C@@H]12
active: SK-MEL-2 melanoma -75.3% | EKVX NSCLC -95.7% | SN12C renal -92.8% | UO-31 renal -100% | TK-10 renal -87.8% | ACHN renal -100% | CAKI-1 renal -99.9% | A498 renal -91.6% | CCRF-CEM leukemia -52.3%

O=C1CCC(N2Cc3c(C#CCCCNC(=O)c4ccc(NC(=O)[C@@H]5NC6(CCCCC6)[C@@]6(C(=O)Nc7cc(Cl)ccc76)[C@H]5c5cccc(Cl)c5F)cc4)cccc3C2=O)C(=O)N1 (stereo not given in full)
inactive: SK-MEL-2 melanoma 76.4% | EKVX NSCLC 51.6% | SN12C renal 74.3% | UO-31 renal 30.3% | TK-10 renal 79.8% | ACHN renal 26.2% | CAKI-1 renal 36.1% | A498 renal 94.9% | CCRF-CEM leukemia 47.9%

C[C@H]1[C@H](C)CC[C@]2(COC(=O)CCC(=O)NCC#CCN3CCNCC3)CC[C@]3(C)C(=CC[C@@H]4[C@@]5(C)CCCNC(C)(C)[C@@H]5CC[C@]43C)[C@H]12
inactive: SK-MEL-2 melanoma 96.3% | EKVX NSCLC 73.4% | SN12C renal 64.9% | UO-31 renal 42.9% | TK-10 renal 70.9% | ACHN renal 59.4% | CAKI-1 renal 49.1% | A498 renal 111% | CCRF-CEM leukemia 12.5%

COC1=C[C@]23CCC(=O)N2CCc2cc4c(cc2[C@@H]3[C@@H]1OC(=O)CCCC(C)C)OCO4
active: MOLT-4 leukemia 9.63%
inactive: SK-MEL-2 melanoma 101% | EKVX NSCLC 80.4% | SN12C renal 104% | UO-31 renal 36.3% | TK-10 renal 66.1% | ACHN renal 32.1% | CAKI-1 renal 48% | A498 renal 25% | CCRF-CEM leukemia 59.7%

N#Cc1ccc(-c2nn(-c3ccc(C(=O)O)cc3)cc2CNc2ccc(Oc3ccccc3)cc2)cc1
inactive: SK-MEL-2 melanoma 55.6% | EKVX NSCLC 75% | SN12C renal 34.1% | UO-31 renal 66.5% | TK-10 renal 77.1% | ACHN renal 47.3% | CAKI-1 renal 59.7% | A498 renal 73% | CCRF-CEM leukemia 19.3% | MOLT-4 leukemia 19.9%

CCNCCCn1c2c(c3cc(OC)c(OC)cc3c1=O)C(=O)c1cc3c(nc1-2)OCO3
inactive: SK-MEL-2 melanoma 125% | EKVX NSCLC 76.6% | TK-10 renal 98.3% | A498 renal 87.1%
active: SN12C renal -89.2% | UO-31 renal -97.8% | ACHN renal 2.02% | CAKI-1 renal 7.87% | CCRF-CEM leukemia 0.158% | MOLT-4 leukemia -14.2%

NS(=O)(=O)c1ccc(NC(=O)CSc2ccc(-c3ccccc3)nn2)c(Br)c1
inactive: SK-MEL-2 melanoma 95.8% | EKVX NSCLC 70.1% | SN12C renal 57.4% | UO-31 renal 75.1% | TK-10 renal 118% | ACHN renal 54.2% | CAKI-1 renal 84.5% | A498 renal 120% | CCRF-CEM leukemia 89.9% | MOLT-4 leukemia 95.6%

CC(=O)Oc1ccccc1C(=O)Oc1ccc(C(=O)/C=C/c2ccncc2)cc1
inactive: SK-MEL-2 melanoma 108% | EKVX NSCLC 80.6% | SN12C renal 18.6% | UO-31 renal 38.7% | TK-10 renal 91.6% | ACHN renal 56% | CAKI-1 renal 59.7% | A498 renal 84% | CCRF-CEM leukemia 43.6% | MOLT-4 leukemia 40.1%

O=C(CNc1nc(-c2ccccc2)cs1)Nc1ccc(Br)cc1
active: SK-MEL-2 melanoma -76.8% | EKVX NSCLC -95.9% | SN12C renal -90.3% | UO-31 renal -98.2% | TK-10 renal -95.3% | ACHN renal -100% | CAKI-1 renal -92.3% | A498 renal -89.6% | CCRF-CEM leukemia 5.21% | MOLT-4 leukemia -12.4%

CC(=O)Nc1nc(-c2ccc(N3CCN(C)CC3)c(NS(=O)(=O)c3cccc4c(N(C)C)cccc34)c2)cs1
active: CCRF-CEM leukemia 8.38%
inactive: SK-MEL-2 melanoma 65.3% | EKVX NSCLC 69.9% | SN12C renal 75.6% | UO-31 renal 60% | TK-10 renal 84.3% | ACHN renal 60.7% | CAKI-1 renal 66.5% | A498 renal 117%

Cc1cccc(-c2nc(Nc3ccccc3C(=O)O)c3ccccc3n2)c1
inactive: SK-MEL-2 melanoma 66% | EKVX NSCLC 21% | SN12C renal 40.7% | UO-31 renal 31% | TK-10 renal 85.8% | ACHN renal 36.4% | CAKI-1 renal 52.4% | A498 renal 47.6% | CCRF-CEM leukemia 17.8% | MOLT-4 leukemia 34.3%

C=C1CCC2C3(C)COC(c4ccccc4F)OC3CCC2(C)C1C/C=C1/C(=O)OCC1O (stereo not given)
active: SK-MEL-2 melanoma -59.2% | EKVX NSCLC -51.6% | SN12C renal -40.9% | UO-31 renal -96.5% | TK-10 renal -67.1% | ACHN renal -99.4% | CAKI-1 renal -40.7% | MOLT-4 leukemia 9.47%
inactive: A498 renal 101% | CCRF-CEM leukemia 15.1%

O=C(Nc1nc2ccccc2s1)c1ccc(Br)cc1
inactive: SK-MEL-2 melanoma 96.1% | EKVX NSCLC 63.5% | SN12C renal 89.9% | UO-31 renal 76.1% | TK-10 renal 104% | ACHN renal 94.8% | CAKI-1 renal 91.1% | A498 renal 115% | CCRF-CEM leukemia 85.6% | MOLT-4 leukemia 74.3%

O=C(CSc1nnc(-c2c[nH]c3ccccc23)n1-c1ccccc1)Nc1ccc(C(=O)/C=C/c2ccc(Cl)cc2)cc1
inactive: SK-MEL-2 melanoma 87.6% | EKVX NSCLC 59% | SN12C renal 83% | UO-31 renal 45.8% | TK-10 renal 91.8% | ACHN renal 68.4% | CAKI-1 renal 68.2% | A498 renal 90.7% | CCRF-CEM leukemia 83.7% | MOLT-4 leukemia 58.8%

O=C(Nc1nc2ccc([N+](=O)[O-])cc2s1)Nc1cc(Cl)ccc1I
active: SK-MEL-2 melanoma -62.1% | EKVX NSCLC -23.7% | SN12C renal -16.8% | UO-31 renal -18.3% | TK-10 renal -4.54% | ACHN renal -3.53% | CAKI-1 renal -24.7% | A498 renal -16.8% | CCRF-CEM leukemia -36.8% | MOLT-4 leukemia -44.6%

Cc1cccc(NC(=O)CSc2nc3ccc(F)cc3c(=O)n2-c2ccc(Cl)cc2)c1C
inactive: SK-MEL-2 melanoma 73.1% | EKVX NSCLC 75% | SN12C renal 64.1% | UO-31 renal 39.6% | TK-10 renal 108% | ACHN renal 37.8% | A498 renal 108% | CCRF-CEM leukemia 94.4% | MOLT-4 leukemia 81.3%
active: CAKI-1 renal -21.6%

O=C(CNc1nc(-c2ccccc2)cs1)Nc1cccc(Cl)c1
active: UO-31 renal 9.97% | MOLT-4 leukemia 7.42%
inactive: SK-MEL-2 melanoma 38.2% | EKVX NSCLC 13.6% | SN12C renal 41.4% | TK-10 renal 52.5% | ACHN renal 28.3% | CAKI-1 renal 28.4% | A498 renal 66.5% | CCRF-CEM leukemia 26.3%

Oc1ccc(/C=C2\CCCc3cc4ccc(O)cc4[o+]c32)c(O)c1
inactive: SK-MEL-2 melanoma 37.2% | EKVX NSCLC 65.9% | SN12C renal 26.5% | UO-31 renal 51.9% | TK-10 renal 92.3% | ACHN renal 29.3% | CAKI-1 renal 40.2% | A498 renal 130% | CCRF-CEM leukemia 39% | MOLT-4 leukemia 28.5%
